In the library only some 0.42% were active in any assay of this set; here they are far more common.
Lamin A splicing = qHTS Assay for Modulators of Lamin A Splicing. Potency, µM (highest dose often 46.1 µM), hits mostly inhibitors. HeLa LMNA splicing GFP/RFP minigene ratio, 48 h. 200,000 tested, 0.01% active; active = well fitted inhibition curve with a large enough effect in the signal ratio, with a control signal flat, not every such curve was filed as active; inconclusive = small, poorly fitted or top-dose-only effect, or effect the other way, or a change in a side signal; the % refers to the signal ratio
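S3 HeLa cells stably expressing lamin A-EGFP splicing minigene plus DsRed2, 600 cells/well, 48 h compound exposure at 37C. Laser-scanning cytometry; analysed as GFP (500-530 nm)/RFP (575-640 nm) total intensity ratio; 0.5% DMSO vehicle.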
GAA spleen mod = qHTS Assay for Inhibitors and Activators of Human alpha-Glucosidase From Spleen Homogenate. Lysosomal alpha-glucosidase (Homo sapiens), P10253. human spleen homogenate, 4-MU-alpha-glucoside fluorescence. Potency, µM (series often up to 79.9 µM), actives largely listed as inhibitors. 240,000 tested, 0.006% active. AID 2112, 2009
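Human spleen homogenate (1 ug) with 4-methylumbelliferyl-alpha-D-glucopyranoside (1 mM final) in 50 mM citrate/phosphate pH 5.0, 0.01% Tween-20; 40 min at 37 C. Stopped at pH 10; 4-MU fluorescence Ex 365/Em 440 nm; AC50 by Hill fit.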
GAA inh = qHTS Assay for Inhibitors of Human alpha-Glucosidase as a Potential Chaperone Treatment of Pompe Disease | Lysosomal alpha-glucosidase (Homo sapiens), P10253 | purified human GAA, 4-MU-alpha-glucoside fluorescence | Potency, µM (titrated, usually from 76.9 µM), usual class: inhibitors | 200,000 tested, 0.005% active
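Activity normalized between no-enzyme (basal) and enzyme-only wells. Conditions: 4 nM human enzyme, 400 uM fluorogenic substrate, citrate/phosphate pH 5.0 with Tween-20, 20 min room temperature, compounds up to 77 uM.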
N370S GC mod = qHTS Assay for Inhibitors and Activators of N370S glucocerebrosidase as a Potential Chaperone Treatment of Gaucher Disease; Potency, µM (doses to about 59.4 µM), most hits filed as inhibitors; AID 2101, 2009; 330,000 tested, 0.092% active; N370S GC spleen homogenate, 4MU-glucoside fluorescence
GAA glycogen mod = qHTS Assay for Inhibitors and Activators of Human alpha-Glucosidase Cleavage of Glycogen. Lysosomal alpha-glucosidase (Homo sapiens), P10253. recombinant GAA, glycogen substrate, Amplex Red glucose oxidase fluorescence. Potency, µM (titrated, usually from 76.4 µM), usual class: inhibitors. 300,000 tested, 0.38% active. AID 2100, 2009;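 note: the screen sought inhibitors and activators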
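qHTS, 1536-well; enzyme 4 nM final; cpd up to 77 uM; substrate bovine liver glycogen 30 ug; 50 mM citrate/phosphate pH 5.0, 0.01% Tween-20; 37 C, 40 min; Amplex Red detection 45 min RT; Hill fit → AC50.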
Hits are given with their value; n = inactive; u = inconclusive; x = no result given; ! = a repeat was not active; [ ] = dose if it differs, or a comment. Unless noted, calls come from the whole dose curve; as a rule, active = well fitted curve in the direction sought with a large enough effect; inconclusive = small, poorly fitted or top-dose-only effect, or another doubt; inactive = no such curve, though single readings can be large; an effect the other way counts as inactive or inconclusive.

SMILES	Lamin A splicing	GAA spleen mod	GAA inh	N370S GC mod	GAA glycogen mod
CC1CC=CC2C1C(=O)N(Cc1ccccc1)C2c1cccc([N+](=O)[O-])c1 (centres undefined)	x	n	x	n	x
Cc1noc(C)c1-c1ccc2ncnc(N3CCOCC3)c2c1	10µM	n	x	n	x
Cc1cc(C)c2c(-n3cccc3)c(C(=O)NNS(=O)(=O)c3ccc(Br)cc3)sc2n1	n	n	n	u	18µM
CSCC[C@@H]1NC(=O)[C@@H](NC(=O)[C@H](CCCNC(=N)N)NC(=O)[C@H](CC(C)C)NC(=O)[C@H](CCSC)NC(=O)[C@H](CC(=O)O)NC(=O)[C@H](Cc2ccccc2)NC(=O)[C@@H](N)CC(=O)O)CSSC[C@@H](C(=O)N[C@@H](Cc2c[nH]c3ccccc23)C(=O)N[C@@H](CCC(N)=O)C(=O)N[C@@H](Cc2ccc(O)cc2)C(=O)O)NC(=O)[C@@H]2CCCN2C(=O)[C@H](CCCNC(=N)N)NC(=O)[C@H](Cc2ccccc2)NC(=O)[C@H](C(C)C)NC(=O)[C@H](CCCNC(=N)N)NC(=O)CNC(=O)[C@H](CC(C)C)NC1=O	x	n	x	n	x
COCCNc1ncnc2ccc(-c3c(C)noc3C)cc12	2.8µM	n	x	n	x
Cc1cccc(-c2ccc(C=Nc3c(C)n(C)n(-c4ccccc4)c3=O)o2)c1	n	n	n	n	4µM
COc1cc(NC(=O)c2cc(=O)[nH]c3ccc(S(=O)(=O)N4CCOCC4)cc23)cc(OC)c1	x	x	x	n	x
COc1ccc(-c2cc(=O)c3c(O)c(OC)c(OC)c(OC)c3o2)cc1OC	u	n	x	n	x
COc1cc(Cl)ccc1NC(=S)N(CCCN1CCOCC1)Cc1cn(C)c2ccccc12	u	n	n	7.1µM	n
O=C(O)c1c(Cl)c(Cl)c(Cl)c(Cl)c1-c1c2cc(I)c(=O)c(I)c-2oc2c(I)c(O)c(I)cc12	u	n	x	n	x
COc1cccc(-c2ccc3ncnc(NCc4ccc(OC)cc4OC)c3c2)c1	u	n	x	n	x
O=C(c1ccccc1)c1ccc(OCCOCCN2CCN(Cc3ccccc3)CC2)cc1	n	n	n	14.1µM	n
NC(=O)C(=CNc1nc(-c2ccc(Cl)c(Cl)c2)cs1)C(N)=O	x	n	x	n	7.08µM
C/C=C1\COC(C(=O)NCCN2CCOCC2)(C(F)(F)F)C=C1C=C(C)C (centres undefined)	x	n	x	14µM	x
CCOC(=O)c1[nH]c2ccccc2c1NC(=S)Nc1cc(C)ccc1C	u	n	n[15.4 µM]	n	n
c1ccc(-c2nc3ccccn3c2NC2CCCC2)nc1	x	n	n	n	11µM
CCCCC/C=C\C/C=C\C/C=C\C=C\C1CCCC(=O)O1 (centres undefined)	x	n	x	n	x
CC(C)(C)Nc1oc(-c2ccccc2)nc1-c1ccc(C(F)(F)F)cc1	x	n	x	n	x
COC(=O)C1=C(C(=O)OC)[C@@H]2N(Cc3ccccc3)c3ccccc3[C@@]23C[C@@H](C(=O)OC)N(S(=O)(=O)c2ccc(C)cc2)C3=N1	n[9.22 µM]	n[17.4 µM]	x	n[12.8 µM]	x
COc1ccc2nc3sc(C(=O)Nc4ccccc4F)cc3cc2c1	x	x	x	x	n
CCN1CCN(C(=S)c2ccc(-c3ccccc3)cc2)CC1	x	n	n	11µM	n
CNC1CCC(c2ccc(Cl)c(Cl)c2)c2ccccc21 (centres undefined)	x	n	x	x	x
C=CCn1c(=O)n(C2OC(CO)C(O)C2O)c2nc(N)[nH]c(=O)c21 (centres undefined)	x	n	x	n	x
CN(CC(=O)Nc1cccc(Cl)c1)S(=O)(=O)c1ccc2[nH]c3c(c2c1)CCCC3	u	x	x	x	n
O=C(OCCN=C1NS(=O)(=O)c2ccccc21)C1CC(=O)N(c2ccc3ccccc3c2)C1 (centres undefined)	n	n	u	3.5µM	n
SMILES	Lamin A splicing	GAA spleen mod	GAA inh	N370S GC mod	GAA glycogen mod
FC(F)(F)c1cccc(NC(=S)NNC(=S)Nc2cccc(C(F)(F)F)c2)c1	x	n	n	n	8.9µM
Cc1ccc(N)cc1[N+](=O)[O-]	x	n	x	n	x
COc1cc2c(cc1CC=C(C)C)C(=O)C[C@@H](c1ccc(O)cc1)O2	x	n	x	n	x
COc1cc(-c2nc3sccn3c2Nc2c(C)cccc2C)ccc1O	x	x	x	x	n
Cc1cc(C)c2c(-n3cccc3)c(C(=O)NCC(C)c3ccccc3)sc2n1 (centres undefined)	x	x	x	x	n
Cc1ccc(-c2nnc3c4ccccc4c(C)nn23)cc1S(=O)(=O)N1CCN(CCO)CC1	u	n	n	16µM	n
CCOc1cc(/C=C2\SC(N)=NC2=O)ccc1O	x	x	x	n	10µM
COc1ccc(/C=N/N2CCN(c3ccccc3OC)CC2)cc1OC	n	n	u	n	u
C/C=C1/C(=O)C[C@H]2[C@@H]3CCC4=CC(=O)CC[C@]4(C)[C@H]3CC[C@]12C	x	n	x	n	x
COc1ccc(S(=O)(=O)N2CCC(C(=O)Nc3ccc(Oc4ccccc4)cc3)CC2)cc1OC	x	x	x	x	11µM
O=C(NNc1c2ccccc2nc2ccccc12)c1ccccc1O	17.8µM	n	n	n	n
CCCCc1ccc(NC(=O)Nc2cccnc2)cc1	x	x	x	11µM	n
O=C(NCc1ccccc1Cl)c1ccc(CS(=O)(=O)c2ccc(Br)cc2)o1	x	x	x	x	45µM
N#Cc1cc(-c2ccccc2)oc1/N=C/c1ccccc1O	n	n	n	n	u
CS[C@@H]1SC[C@H]2C(=O)N(C)C(C(C)C)C(=O)OC[C@@H](NC(=O)c3cnc4ccccc4n3)C(=O)N[C@@H](C)C(=O)N(C)[C@H]1C(=O)N(C)C(C(C)C)C(=O)OC[C@@H](NC(=O)c1cnc3ccccc3n1)C(=O)N[C@@H](C)C(=O)N2C (some centres undefined)	x	n	x	n	x
Cc1c(O)ccc(/C=N/Nc2nc(-c3cccnc3)nc3ccccc23)c1O	x	n	n	u	35µM
COC(=O)NC(c1ccccc1)[C@@]1(C(=O)OC)CCCC1=O (some centres undefined)	x	n[17.4 µM]	x	n[12.8 µM]	x
O=C(NCCCCc1ccccc1)C12CN(Cc3ccccc3)CC1C(c1ccc([N+](=O)[O-])cc1)=NO2 (centres undefined)	n	n	u	10µM	n
CCN(C(=O)CN1CCN(c2ccccc2F)CC1)c1c(N)n(Cc2ccccc2)c(=O)[nH]c1=O	n	n	n	n	n
O=C(O)c1ccccc1C(=O)NNc1ccc(Cl)cc1	n	n	n	n	11µM
CC(=O)N1CCN(CC(=O)Nc2cc([N+](=O)[O-])ccc2Cl)CC1	x	n	n	n	n
OC(COC(c1ccc(Cl)cc1)c1ccc(Cl)cc1)CN1CCc2ccccc2C1 (centres undefined)	u	n	n	7.9µM	n
CSc1ccc2c(c1)C(N1CCN(C)CC1)Cc1ccccc1S2 (centres undefined)	u	n	x	18µM!	n
OC1(c2ccc(Cl)c(C(F)(F)F)c2)CCN(CCCC(c2ccc(F)cc2)c2ccc(F)cc2)CC1	x	n	x	n	x
Cc1ccccc1C(=O)Nc1nc(-c2ccc(Br)cc2)ns1	u	x	x	x	n
NNC(=O)CN1C(c2ccccc2)=Nc2ccc(Br)cc2C1c1ccccc1 (centres undefined)	u	n	n	39.8µM	n

Assay outcomes: PubChem, National Center for Advancing Translational Sciences (NCATS)
